# Test results taken from the supplement of paper PMC11417369.
# ± gives the standard deviation of the averaged measurements. In all, about 25,000 sequences were measured (“ln(normalized median fluorescence intensity)”: median about 8.9, highest 2% from about 10 on). The list comes from a sample in which the highest values are over-represented; it also holds similar and randomly drawn sequences.
# System: PfAP2-LT AP2 domain (GST-tagged)
# Assay: gcPBM binding intensity (ln(normalized median fluorescence intensity)); higher = stronger DNA binding
# How it was run: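 For binding intensity, the highest Masliner-normalised natural-log median intensity across replicate spots of either probe orientation was taken. Protein bound to the array was stained with Alexa488 anti-GST antibody and scanned at 488 nm. The protein, GST-tagged P. falciparum DNA-binding domains from E. coli at about 25 μg on average, had been applied for 1 h to an Agilent 4 × 180k array of primer-extended double-stranded 36-bp intergenic genomic probes and negative controls.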
row,Sequence,gcPBM binding intensity (ln)
1,TAATATTTCGCACTGTGTACTGAAATATTTATATCG [XGTACX_site516],8.76 ± 0.36
2,TATATATATATATATTGTACACATACATGTAGTTTT [XGTACX_site4848],9.48 ± 0.49
3,AAAAAAAATAAACACACACACATACCCATAAATATA [CACACA_site5980],10 ± 0.13
4,TAAATACTAATATGTACACACATATAGATATAGATT [CACACA_site7247],8.96 ± 0.38
5,GTTTGGTGGTGTTTTGGTACGTACGGGGGTGTATGT [XGTACX_site1211],9.88 ± 0.16
6,AATATATAGAAACACACACACAAAAAAAAAAAAAAA [CACACA_site1326],9.27 ± 0.47
7,AAAAAAAAAAAAAAAACACACATTTGAAGAAAAAAA [CACACA_site7389],8.58 ± 0.51
8,TCAAATATATAGAATACACACATGGATATAAGAAAT [CACACA_site4065],9.2 ± 0.4
9,AACAATCAAATAGACACACACACACCCAAACATAAA [CACACA_site2757],10.1 ± 0.11
10,AAATAAATATATATATGTACATACAAATACACGGTA [XGTACX_site8510],9.09 ± 0.4
11,TTTTCAATTAATAATACACACATGTATATATCATTA [CACACA_site7539],8.81 ± 0.43
12,TATTAATTTTTATACGCATGTGTATAGTAATATATA [TGCATGCA_site1010],8.66 ± 0.37
13,AAAAATGAGAAACACACACACATATATATATATATA [CACACA_site2228],9.94 ± 0.19
14,AAAAAACAGACATACACACACACACCCATATATATA [CACACA_site3392],10.4 ± 0.21
15,ATATATATTTTAATAACACACATATATTATATTATA [CACACA_site4387],8.7 ± 0.38
16,TATACACGCGGACACACACACACACGCAAAAAAAAA [CACACA_site6377],10 ± 0.23
17,ACAAAATAAAGACACACACACAAACACAAAAAAATA [CACACA_site7568],10.1 ± 0.38
18,TTAAAAAAAAGACACACACACATACACATATTTATA [CACACA_site7535],9.94 ± 0.35
19,AGCACAGACGGACACACACACACACCCACAGACACA [CACACA_site4358],10.1 ± 0.23
20,CATATATAAAAAAACACACACATATATATATATATA [CACACA_site1195],9.82 ± 0.042
21,TTCAAAATAAAAAATTCACACACATATATATATATA [CACACA_site8653],9.44 ± 0.17
22,AATAACCACCAACACACACACATATATATATATATA [CACACA_site3540],10.2 ± 0.24

row,Sequence,gcPBM binding intensity (ln)
1,AATATTTTAATGCACACACACAAAAAAAAAAAAAAA [CACACA_site7374],9.18 ± 0.33
2,GAACAAACAAAGAAAGAACACACATACACAATATAC [CACACA_site8918],9.6 ± 0.38
3,CGCACACGCAGACACACACACACATATAAATAAATA [CACACA_site7101],9.74 ± 0.37
4,CACCCATAGAAACACACACACGCATAAAAAAAAAAA [CACACA_site1513],9.56 ± 0.37
5,TTTTATGTTTTAAAATGTACGTGTCAATGAATAAGT [XGTACX_site6239],8.52 ± 0.42
6,TTTTCCCTCTTATTCACACAAAAAAAATAAAATAAA [CACACA_site4656],8.2 ± 0.42
7,TATACATACAGACCCACACACAAAAAAAAAAAAAAA [CACACA_site6536],9.35 ± 0.5
8,AAAGATAATATATGCACACATATAAATATATAAATA [CACACA_site3477],9.07 ± 0.43
9,ACTAAATAAATAAATATAATATATAAATATGTATGT [TGCATGCA_negctrl_site583],8.78 ± 0.43
10,TGAACCAGATTTAGAAGTACTAAATATTACATACAT [XGTACX_site2437],8.7 ± 0.47
11,AAAAAATCACGACACACACACACACTAAAAAAAAAA [CACACA_site6792],10.1 ± 0.2
12,AAGAAAAAAAAAAAAACACACATATATATATATATA [CACACA_site2027],10.1 ± 0.14
13,AAAAAAAAAAAAGAACGTACAAATTAATTTATAGAA [XGTACX_site5584],8.73 ± 0.57
14,TTAGAAATTCATTTTACACACAATTCAAAAGAATGT [CACACA_site2104],8.79 ± 0.42
15,AAATTTGGCAAACACACACACACACCCACACCCACA [CACACA_site8095],10.4 ± 0.19
16,AGGCACACAAACATATGTACACATATATATATATAT [XGTACX_site4723],10.21 ± 0.078
17,TAAAAAAAAACATGTGCACACGTTTTATCTACATAA [CACACA_site2336],10.1 ± 0.32
18,AAAATACATAAACACACACACACACCGATATATATA [CACACA_site9186],10.43 ± 0.092
19,CACCCATAAATATACACACGCACAACACAAAATAAA [CACACA_site2903],9.63 ± 0.41
20,CGCATACACAGACACACACACACATATAAATATGTA [CACACA_site6444],9.98 ± 0.47
21,TAAAAAAATTCATGCACACGAAATAAAAAGCACCTT [CACACA_site4667],9.21 ± 0.3
22,ACATATATATATAAATATATATATATATAAATATAT [CACACA_negctrl_site895],9.03 ± 0.28
